According to PubChem BioAssay (EPA / NIEHS):
More than one record can exist for a structure, and the calls need not agree. Activity calls are given as the source filed them. The calls were made as follows: active = hit-call score of the fitted dose curve at least 0.9, where 1 is the maximum; inactive = score below 0.9.

Read-out: not listed separately
Assay: BSK_MyoF_SRB: Viability Assessment in the BioMAP Diversity Plus: MyoF Assay (AID 2284267);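 also: total protein by SRB absorbance in parallel cultures as cytotoxicity measure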
Details: primary human lung fibroblasts
Summary of the method: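 Read-out is SRB absorbance at 560 nm, reflecting total protein in parallel lung fibroblast cultures harvested 24 h after compound addition. Cells were TCA-fixed (10%) and stained with 0.1% SRB; activity is referenced to DMSO.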

Compound | outcome
Nc1ccc(-c2ccc(N)c(N)c2)cc1N | inactive
O=c1[nH]c(Cl)c(Cl)cc1Cl | inactive
O=C(O)CCCc1ccc(N(CCCl)CCCl)cc1 | inactive
COC(C)(C)CCC[C@H](C)C/C=C/C(C)=C/C(=O)OC(C)C | inactive
O=P1(NCCCl)OCCCN1CCCl (stereo not given) | inactive
O=S(=O)(c1ccccc1)c1ccccc1 | inactive
Clc1ccc(-c2ccccc2)cc1 | inactive
Oc1cc(Cl)ccc1Cl | inactive

Read-out: Matrix Metallopeptidase 1 (MMP1), MMP1 (gene 4312)
Assay: BSK_MyoF_MMP1: BioMAP Diversity Plus: MyoF Assay for Matrix Metallopeptidase 1 (MMP1) Biomarker Activity (AID 2284268)
Details: primary human lung fibroblasts
Summary of the method: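 Human lung fibroblasts (MyoF system) exposed to chemical for 24 h in 96-well format; MMP1 biomarker quantified by ELISA, with activity fitted in the positive direction relative to DMSO baseline.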

Compound | outcome | AC50
Nc1ccc(-c2ccc(N)c(N)c2)cc1N | inactive | 
O=c1[nH]c(Cl)c(Cl)cc1Cl |  | 20 µM (active)
O=C(O)CCCc1ccc(N(CCCl)CCCl)cc1 | inactive | 30.6 µM (active)
COC(C)(C)CCC[C@H](C)C/C=C/C(C)=C/C(=O)OC(C)C |  | 26.9 µM (active)
O=P1(NCCCl)OCCCN1CCCl (stereo not given) | inactive | 
O=S(=O)(c1ccccc1)c1ccccc1 | inactive | 
Clc1ccc(-c2ccccc2)cc1 | inactive | 
Oc1cc(Cl)ccc1Cl | inactive | 

Read-out: TIMP metallopeptidase inhibitor 1 (TIMP1), TIMP1 (gene 7076)
Assay: BSK_MyoF_TIMP1: BioMAP Diversity Plus: MyoF Assay for TIMP metallopeptidase inhibitor 1 (TIMP1) Biomarker Activity (AID 2284269)
Details: primary human lung fibroblasts
Summary of the method: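 ELISA read-out of TIMP-1 from primary human lung fibroblast cultures 24 h after compound dosing; gain of signal relative to DMSO vehicle baseline defines activity.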

Compound | outcome
Nc1ccc(-c2ccc(N)c(N)c2)cc1N | inactive
O=c1[nH]c(Cl)c(Cl)cc1Cl | inactive
O=C(O)CCCc1ccc(N(CCCl)CCCl)cc1 | inactive
COC(C)(C)CCC[C@H](C)C/C=C/C(C)=C/C(=O)OC(C)C | inactive
O=P1(NCCCl)OCCCN1CCCl (stereo not given) | inactive
O=S(=O)(c1ccccc1)c1ccccc1 | inactive
Clc1ccc(-c2ccccc2)cc1 | inactive
Oc1cc(Cl)ccc1Cl | inactive
